Source: PubChem BioAssay (National Center for Advancing Translational Sciences (NCATS))
Only some compounds are listed: those with a hit (about 3.7% of all), similar ones and a draw of the others.
ATXN viability: viability counter-screen for ATXN expression inhibitors; S2 cells (HEK-293 line with an ATXN2-luciferase reporter) viability, CellTiter-Fluor protease fluorescence, 24 h; 400,000 tested, 0.49% active; AID 651635; Potency, µM (highest dose often 56.7 µM), actives largely listed as cytotoxic; also: nearly all actives have a fitted effect of over 40% in size
ATXN2 expr inh: reduces ATXN2 reporter expression in HEK-293 cells; HEK-293 ATXN2-luciferase reporter, luminescence, 24 h; Potency, µM (doses to about 57 µM), without a hit: at the highest dose activity change, negative = inhibition, most hits filed as inhibitors; 360,000 tested, 0.72% active; also: % is scaled to controls: 0 for no effect and ±100 for the full control effect; nearly all actives have a fitted effect of over 55% in size
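ATXN2-luciferase reporter cells (luciferase flanked by upstream and downstream ATXN2 gene portions) were treated 24 h at 37 °C with compounds at up to 57 uM. SteadyGlo luminescence gave expression; GF-AFC fluorescence gave viability.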
HepG2 tox: kills HepG2 cells in TGF-b inhibitor counter-screen. AID 588856. Potency, µM (highest dose often 46.1 µM), without a hit: at the top dose activity change, negative = cytotoxicity, most hits filed as cytotoxic. 410,000 tested, 0.76% active. HepG2 CAGA-GFP viability, ATP luminescence, 18 h
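HepG2 CAGA-GFP cells (1000/well, DMEM with 1% FBS) received compound, then TGF-beta at 500 pg/mL final, and were incubated 18 hours at 37 degrees C. Viability was read by CellTiter-Glo luminescence. Media-only wells were set as complete cell-killing and DMSO as no toxicity.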
GLP1R inv ag: acts as inverse agonist at human GLP-1 receptor; 410,000 tested, 1.6% active; P43220; HEK293 GLP-1R CRE-luciferase, luminescence, 24 h; GLP-1R form is constitutively active; Potency, µM (series often up to 38.3 µM), without a hit: at the top dose activity change, negative = inhibition, most hits filed as inhibitors; AID 624417; also: % is scaled to controls: 0 for no effect and ±100 for the full control effect; nearly all actives have a fitted effect of over 55% in size
Target sequence (P43220 whole entry, looked up): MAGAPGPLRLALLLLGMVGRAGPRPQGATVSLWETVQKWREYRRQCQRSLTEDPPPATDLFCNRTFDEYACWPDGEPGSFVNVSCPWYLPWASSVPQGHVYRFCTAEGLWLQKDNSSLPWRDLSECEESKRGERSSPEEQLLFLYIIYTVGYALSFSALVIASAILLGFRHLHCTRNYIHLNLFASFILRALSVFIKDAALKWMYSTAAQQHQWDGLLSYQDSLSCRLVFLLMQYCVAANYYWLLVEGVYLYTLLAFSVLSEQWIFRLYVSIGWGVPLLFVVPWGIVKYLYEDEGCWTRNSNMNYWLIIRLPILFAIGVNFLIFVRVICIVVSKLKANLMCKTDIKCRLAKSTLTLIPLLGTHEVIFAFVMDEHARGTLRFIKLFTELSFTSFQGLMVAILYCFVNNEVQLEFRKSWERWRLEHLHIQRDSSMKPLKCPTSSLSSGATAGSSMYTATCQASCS
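Luminescence readout: a drop in cAMP-driven luciferase signal flags inverse agonism at a constitutively active GLP-1R stably expressed in HEK293. Compound exposure lasted 24 hr at 37 deg C, 5% CO2.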
GLP1R ag: activates the human GLP-1 receptor. P43220. HEK293 GLP-1R CRE-luciferase, luminescence, 4-6 h; cells express a hypersensitive GLP-1R form. Potency, µM (doses to about 45.6 µM), without a hit: at the top dose activation, most hits filed as activators. 380,000 tested, 0.007% active; also: % of control where 0% means no effect
TGFb inhibitor: blocks TGF-b signaling; HepG2 CAGA-GFP TGF-b/SMAD3 reporter, GFP fluorescence, 18 h; TGF-beta stimulated, 500 pg/mL final; 410,000 tested, 1.2% active; Potency, µM (doses to about 46.1 µM), for the others: top-dose activity, negative = inhibition, usual class: inhibitors; also: % is scaled to controls: 0 for no effect and ±100 for the full control effect; nearly all actives have a fitted effect of over 65% in size
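GFP signal (ex488/em500-530) from TGF-beta-stimulated HEPG2 CAGA-GFP cells, 500 pg/mL final, 18 h at 37 degrees C in DMEM plus 1% FBS, normalized to unstimulated and DMSO-stimulated controls.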
* marks the source's active call; other numbers are inactive results; i = inactive; ? = inconclusive; . = no result given. Calls follow the shape of the dose curve; as a rule, active = well fitted curve in the direction sought with a large enough effect; inconclusive = small, poorly fitted or top-dose-only effect, or another doubt; inactive = no such curve, though single readings can be large; an effect the other way counts as inactive or inconclusive. Potency is read from the fitted curve at half-maximal effect.

SMILES | ATXN viability | ATXN2 expr inh | HepG2 tox | GLP1R inv ag | GLP1R ag | TGFb inhibitor
Nc1c(Cl)ncnc1N/N=C/c1ccccn1 | 13µM* | ? | -49% | ? | -5% | 4µM*
CCn1c(=N)n(CCOc2ccc(Br)cc2)c2ccccc21 | . | . | -99% | ? | . | 8.9µM*
COc1ccc(Cc2c(-c3ccccc3)nc3ccc(Cl)cn23)c(C)c1 | ? | 7% | -13% | -9% | 8% | ?
COc1ccc(CC2S/C(=N/N=C/c3ccccc3O)NC2=O)cc1 (stereo not drawn) | ? | ? | -51% | 2.5µM* | -1% | 7.9µM*
Cc1cc([N+](=O)[O-])cc2ncccc12 | i | -1% | -1% | 0% | 10% | -2%
Cc1ccc(-c2nnc(CSc3nnc(COc4ccccc4)n3-c3ccc(C)cc3)o2)cc1 | i | 2% | -10% | 0% | 3% | ?
CCN(CC)CCOC(=O)c1ccc(NC(=O)c2cc3c(s2)-c2ccccc2OC3)cc1 | i | ? | 10µM* | ? | 1% | 11µM*
O=C(NC1CCCCC1)c1ccc(Cn2c(SCc3cccc(F)c3)nc3cccnc32)cc1 | . | . | -4% | -28% | . | -10%
COc1ccccc1N1CCN(c2nc(CNC(=O)C3CCOC(C)(C)C3)nc3ccccc23)CC1 (stereo not drawn) | i | . | . | . | . | .
Cc1ccnc(NS(=O)(=O)c2ccc(NC(=O)Nc3ccc(S(=O)(=O)Nc4nccc(C)n4)cc3)cc2)n1 | . | -9% | . | . | . | .
Cc1c(NC(=O)c2ccc([N+](=O)[O-])o2)cccc1-c1nc2ncccc2o1 | ? | ? | 25µM* | 51% | 1% | ?
C=C(C)C(=O)OCC(O)CO (stereo not drawn) | i | 5% | . | . | . | .
COc1cc(OC)cc(C(=O)Nc2ccc(Nc3ccccc3)cc2)c1 | ? | . | -33% | 11µM* | 14% | -26%
CCOc1ccc(Nc2nc(N)c3ccccc3n2)cc1 | i | ? | 16µM* | 2.2µM* | -5% | -13%
CCN1CCN(c2ncc3c(n2)CCN(Cc2sccc2C)C3)CC1 | i | 5% | -6% | ? | . | -1%
COc1ccc(Cn2c(=O)c3oc4ccccc4c3n(Cc3ccc(F)cc3)c2=O)cc1 | . | . | -4% | 9% | . | 8%
CCn1c(C)nc2cc(C(=O)N/N=C/c3cccc(OC)c3O)ccc21 | i | 14µM* | -5% | ? | 21% | 0%
CC1CC(C)CN(CCCNS(=O)(=O)c2cc(Br)cc3c2N(C(=O)C2CC2)CC3)C1 (stereo not drawn) | i | -16% | 4µM* | 6% | 13% | 11%
CC(C)(C)OC(=O)NCCCC[C@H](NC(=O)c1[nH]cnc1C(=O)Nc1ccc(Cl)cc1)C(=O)OC(C)(C)C | ? | ? | -35% | ? | 5% | 14µM*
CCOc1ccc(C(c2c(NC(=O)c3ccccc3)sc(C)c2C)N2CCN(CCO)CC2)cc1 (stereo not drawn) | ? | -9% | 11µM* | ? | 13% | ?
Clc1ccc(-c2noc(CSc3nnc(-c4ccncc4)n3-c3ccccc3)n2)cc1 | i | ? | -22% | ? | 1% | -13%
O=S(=O)(c1ccccc1)N1CCN(C(c2ccccc2)c2ccc(OC(F)(F)F)cc2)CC1 (stereo not drawn) | i | . | -16% | 10µM* | 0% | 2%
COc1c(C)cccc1C(=O)Nc1ccc(N2CCN(C(=O)c3ccccc3C)CC2)cc1 | ? | 20µM* | -10% | ? | -27% | ?
Cc1nc2n(c(=O)c1CCN1CCC(C(=O)c3ccc(F)cc3)CC1)CCS2 | i | ? | . | . | . | .
O=C1CC(=O)CC(c2ccccc2)C1 | i | . | 0% | -3% | -1% | 17%
SMILES | ATXN viability | ATXN2 expr inh | HepG2 tox | GLP1R inv ag | GLP1R ag | TGFb inhibitor
Cc1nn(-c2ccc3ccccc3c2)c(=O)c2ccccc12 | i | . | -21% | ? | 11% | -17%
O=C(CNC(=O)c1ccccc1F)N/N=C/c1cc(Br)ccc1OC(=O)/C=C/c1ccco1 | i | ? | -17% | ? | 2% | -27%
Cc1ccc(NC(=O)c2cc3ccccc3o2)cc1Cl | i | 85% | -15% | 13µM* | 7% | 1%
O=c1c2ccccc2ncn1-c1ccc([N+](=O)[O-])cc1[N+](=O)[O-] | i | -19% | -94% | 5.6µM* | 0% | ?
O=C(O)C=Cc1ccc(Cn2ccnc2)cc1 | . | -1% | . | . | . | .
Cc1ccc(Cl)cc1NC(=O)CN1C(=O)CSc2ccc(S(=O)(=O)N3CCCC3)cc21 | . | . | -20% | -19% | . | 0%
Cc1ccc(OCCn2cc(C(=O)c3ccco3)c3ccccc32)cc1C | i | -3% | -16% | 10µM* | . | 12%
CC(C)(C)[C@@H]1COC(=O)[C@@H](Cc2ccc(F)cc2)CC/C=C\C[C@@H](CC(=O)N(CCO)Cc2ccccc2)C(=O)N1 | ? | -9% | 2% | 10µM* | -5% | -26%
CN1CCN(S(=O)(=O)c2ccc(Cc3ccc(S(=O)(=O)N4CCN(C)CC4)cc3)cc2)CC1 | i | -11% | -21% | 5.6µM* | -9% | 3%
CCN(CCCNC(=O)c1cc2c(Cl)nc3ccccc3c2s1)Cc1ccccc1 | ? | ? | -85% | ? | 1% | -104%
CCOc1ccccc1NC(=O)C(C)Sc1nc2c(c(=O)[nH]1)CCCC2 (stereo not drawn) | ? | 11% | -15% | -3% | . | -2%
Cc1cn2c(=O)cc(COc3cccc(NC(=O)c4ccc(C(C)(C)C)cc4)c3)nc2s1 | . | . | 4% | 20% | . | ?
CCC[C@H]1C[C@H](C(=O)NC(C(C)Cl)C2O[C@@H](SC)C(OP(=O)(O)O)[C@@H](O)[C@@H]2O)N(C)C1 (stereo partly drawn) | . | . | . | . | 4% | .
O=Cc1ccc(O)c2ncccc12 | . | 3.5µM* | 4.5µM* | -80% | 6% | 4µM*
O=C(NCCCN1CCN(c2ccc(F)cc2)CC1)c1cc2c(s1)-c1ccccc1OC2 | ? | 28µM* | -85% | ? | 0% | ?
Cc1ccc(C)n1-c1nnc(N2CCCC(C(=O)Nc3ccc(C(C)C)cc3)C2)s1 (stereo not drawn) | i | -11% | -50% | ? | . | 7.9µM*
CCC(=O)Nc1ccccc1-c1nc2ccccc2n(C(C)C(=O)Nc2ccc(OC)cc2)c1=O (stereo not drawn) | . | . | -26% | 17% | . | ?
Cc1cc(C)c2cc(C(=O)N(C)C3CCN(C)CC3)[nH]c2c1 | i | -16% | -28% | 5µM* | 9% | -2%
COc1cc(/C=N/Nc2nc(C)cc(C)n2)ccc1OC(=O)c1ccco1 | ? | 4% | -1% | 13% | 3% | 5%
